Measurements: PubChem BioAssay AID1345085 (National Center for Advancing Translational Sciences (NCATS), 2018)
Results filed as inconclusive are left out. A number with no mark means an inactive call. Calls of active or inactive are those of the source. Calls come from the whole dose curve; as a rule, active = well fitted cell-killing curve with a large enough effect; inconclusive = small, poorly fitted or top-dose-only effect, or effect the other way; inactive = no such curve, though single readings can be large or run the other way.

test system: C33A; assay: Confirmatory qHTS for gynecologic anti-cancer compounds from libraries of approved drugs and bioactive compounds; conditions: gynecologic cancer cell panel viability, ATPlite luminescence, 48 h; series mostly up to 57.6 µM; activity change, negative = viability loss: at the top concentration; note: nearly all actives have a fitted effect of over 55% in size
Description: National Center for Advancing Translational Sciences [NCATS] Assay Overview: Chemotherapeutic drug responses vary from cancer to cancer and from patient to patient. These variations could be caused by a number of factors including patient genomic background, tumor mutations, tumor heterogeneity, and aspects of drug treatment. Chemotherapeutic drug resistance is also a common issue and can lead to ineffective treatment and patient death. Here we have profiled the cell killing effects of thousands of compounds to characterize the responses in three gynecological cancers, identify cancer-selective compounds, and understand the diversity of responses to these compounds from pan-cancer suppressors to single cell line selective compounds. In this assay, we screened a 7,914 compound drug library that included approved drug and bioactive compounds in six ovarian, three cervical, and two placental cancer cell lines using the ATPlite assay for cell viability. ATPlite is a luminescence based assay reliant on the conversion of a luciferase substrate to light in the presence of ATP. As a cytotoxic compound will suppress growth and decrease the number of cells, the concentration of ATP will decrease, and less light signal will be detected in the well. Hits were selected from the primary screen for follow-up confirmation. For the confirmation screens, the ovarian cancer cell lines included CAOV-3, SK-OV-3, SW 626, ES-2, PA-1, and TOV-21G. The cervical cancer cell lines included HeLa, Ca Ski, and C-33 A. The placental cancer cell lines included JEG-3 and JAR. HEK 293T cells were used as the control cell line to determine the selectivity index. The ATPlite assay was used to determine the IC50 values.
Assay Protocol Summary: 1,000 cells in 4 uL of media were dispensed into white, solid bottom 1536-well plates using a Multidrop Combi (Thermo Scientific). The Assay plates were incubated for 16 hours at 37 C with 5% CO2 in assay plates, followed by the addition of 23 nL of DMSO or drug dissolved in DMSO. . Each compound was assayed in 11 concentrations (1:3 dilution) from 57.5 uM to 0.977 nM, using the automated Wako 1536 Pin Tool workstation and incubated at 37 C with 5% CO2 48 hours. 4 uL of ATPlite, the ATP monitoring reagent, was then added to the each well of the assay plates using the Multidrop Combi reagent dispenser followed by incubation for 15 minutes at room temperature. The resulting luminescence was measured using the ViewLux plate reader.
% is set by controls: 0 for no effect and ±100 for the full control effect; potency is the fitted concentration of half-maximal effect.

SMILES	Potency	activity change, negative = viability loss
COc1c(C)c2c(c(O)c1C/C=C(\C)CCC(=O)OCCN1CCOCC1)C(=O)OC2	2730 nM (active)	
COc1ccc2c(c1OC)C(=O)O[C@@H]2[C@H]1c2c(cc3c(c2OC)OCO3)CCN1C		11.5%
CN(NC(=O)CC(=O)NN(C)C(=S)c1ccccc1)C(=S)c1ccccc1	27.3 nM (active)	
CN[C@@H](C)C(=O)N[C@H]1CN(C(=O)CC(C)C)CC[C@H]2CC[C@@H](C(=O)NC(c3ccccc3)c3ccccc3)N2C1=O		20.9%
COc1ccc2cc3[n+](cc2c1OC)CCc1cc2c(cc1-3)OCO2		-16%
C[C@]12CCC(=O)C=C1[C@@H]1C[C@@H]1[C@H]1[C@@H]3[C@@H]4C[C@@H]4[C@@]4(CCC(=O)O4)[C@@]3(C)CC[C@@H]12		-12.5%
O=c1cc(CN2CCOCC2)occ1OCCCCCSc1ccnc2cc(C(F)(F)F)ccc12		-17.5%
Nc1ccn([C@@H]2O[C@H](CO)[C@@H](O)C2(F)F)c(=O)n1	17.2 nM (active)	
CCc1cccc(CC)c1NC(=O)N1Cc2[nH]nc(NC(=O)c3ccc(N4CCN(C)CC4)cc3)c2C1		8.99%
FC(F)(F)c1ccc(/C=C/c2nc(COc3ccc(CCCCn4ccnn4)cc3)co2)cc1		-29.5%
CN1CCN(c2cccc(Nc3nc4c(-c5ccc(S(C)(=O)=O)cc5)cccn4n3)c2)CC1		-10.2%
CC(=O)NCC(=O)N1C2CCC1c1cc(Nc3ncc(C(F)(F)F)c(NC4CCC4)n3)ccc12 (stereo not given)		-7.17%
CC(C)n1nc(-c2cc3cc(O)ccc3[nH]2)c2c(N)ncnc21	3060 nM (active)	
CC1(C)[C@@H](O)CC[C@]2(C)[C@H]3C(=O)C=C4[C@@H]5C[C@@](C)(C(=O)O)CC[C@]5(C)CC[C@@]4(C)[C@]3(C)CC[C@@H]12		8.69%
CCCCc1oc2ccc(NS(C)(=O)=O)cc2c1C(=O)c1ccc(OCCCN(CCCC)CCCC)cc1	27300 nM (active)	
Cc1cnc(Nc2cccc(CN3CCOCC3)c2)nc1Nc1cccc(S(=O)(=O)NC(C)(C)C)c1	24300 nM (active)	
O=C(/C=C/c1cccc(S(=O)(=O)Nc2ccccc2)c1)NO	2980 nM (active)	
CC(C)Oc1ccc(C(=O)NC(CNC(=O)CN(C)C)Cc2ccc(-c3cn4cccc(C(C)O)c4n3)cc2)cc1Cl (stereo not given)		-17.7%
COc1ccc(CCC(=O)c2c(O)cc(O[C@@H]3O[C@H](CO)[C@@H](O)[C@H](O)[C@H]3O[C@@H]3O[C@@H](C)[C@H](O)[C@@H](O)[C@H]3O)cc2O)cc1O		11.6%
CN(C)C1CCN(C(=O)c2ccc(NC(=O)Nc3nc(N4CCOCC4)nc(N4CCOCC4)n3)cc2)CC1	172 nM (active)	

SMILES	Potency	activity change, negative = viability loss
Cc1cc(Nc2cc(N3CCN(C)CC3)nc(Sc3ccc(NC(=O)C4CC4)cc3)n2)n[nH]1		-16.6%
COc1cc2c(cc1-c1c(C)noc1C)ncc1[nH]c(=O)n(C(C)c3ccccn3)c12 (stereo not given)		-3.53%
COc1c(C)c2c(c(O)c1C/C=C(\C)CCC(=O)O)C(=O)OC2		-23.6%
N=C(N)c1ccc(OCCCCCOc2ccc(C(=N)N)cc2)cc1		-15.8%
O=c1[nH]c(=O)n([C@H]2C[C@H](O)[C@@H](CO)O2)cc1F	2170 nM (active)	
Cc1csc(NC(=O)c2sc3nc4c(c(C(F)(F)F)c3c2N)CCC4)n1	1930 nM (active)	
CC1=C(/C=C/C(C)=C/C=C/C(C)=C/C(=O)Nc2ccc(O)cc2)C(C)(C)CCC1	3850 nM (active)	
CC(C)C[C@H](NC(=O)[C@@H](NC(=O)c1cccc(-c2ccccc2)n1)[C@@H](C)O)B(O)O	385 nM (active)	
CCC1=CC2CN(C1)Cc1c([nH]c3ccccc13)[C@@](C(=O)OC)(c1cc3c(cc1OC)N(C)[C@H]1[C@@](O)(C(=O)OC)[C@H](OC(C)=O)[C@]4(CC)C=CCN5CC[C@]31[C@@H]54)C2 (stereo not given in full)	211 nM (active)	
NC(=O)c1cnc(-c2ccc(C3(N)CCC3)cc2)c(-c2ccccc2)c1	19300 nM (active)	
O=C1NC(=O)C(c2cnc3ccccn23)=C1c1cn2c3c(cccc13)CN(C(=O)N1CCOCC1)CC2		-0.13%
CC[C@]1(O)C[C@H]2CN(CCc3c([nH]c4ccccc34)[C@@](C(=O)OC)(c3cc4c(cc3OC)N(C=O)[C@H]3[C@@](O)(C(=O)OC)[C@H](OC(C)=O)[C@]5(CC)C=CCN6CC[C@]43[C@@H]65)C2)C1	306 nM (active)	
CCS(=O)(=O)c1cccc(-c2cc(C(=O)NC3CCN(C)CC3)c(C)c3[nH]c4ncc(C)cc4c23)c1	5340 nM (active)	
OCc1ccc(-c2ccc(-c3ccc(CO)s3)o2)s1		-12.9% [at 19.5 µM]
Nc1ccccc1NC(=O)c1ccc(CNC(=O)OCc2cccnc2)cc1	5440 nM (active)	
Nc1cccc(-c2cc3c(Oc4cccc(O)c4)ncnc3[nH]2)c1		-12.5%
Cc1cc(Nc2nc(N[C@@H](C)c3ncc(F)cn3)ncc2Cl)n[nH]1		6.99%
Cc1ccc(NC(=O)c2ccc(CN3CCN(C)CC3)cc2)cc1Nc1nccc(-c2cccnc2)n1		-24.7%
CN(C)C/C=C/C(=O)Nc1cc2c(Nc3ccc(F)c(Cl)c3)ncnc2cc1OC1CCOC1 (stereo not given)	6850 nM (active)	
COc1cc(F)c(F)c(Nc2ccc(I)cc2F)c1NS(=O)(=O)C1(CC(O)CO)CC1 (stereo not given)		1.44%
